Several values for one entry are separate records, joined by “and”; a condition that tells them apart may be missing. Equal entries are not always repeated. Unmarked numbers belong to inactive results. Where a call stands in place of a potency, no number is given. Activity calls are given as the source filed them. Unless noted, calls follow the shape of the dose curve; as a rule, active = well fitted curve in the direction sought with a large enough effect in the repeat runs; inconclusive = weak or mixed curves; inactive = no such curve, though single readings can be large; an effect the other way counts as inactive or inconclusive.
Assays:
[1] = qHTS assay to identify small molecule antagonists of the thyroid receptor (TR) signaling pathway (AID 743065); also: nearly all actives have a fitted effect of over 55% in size; also: potency is read from the fitted curve at half-maximal effect
Summary of the method: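 GH3.TRE-Luc rat pituitary cells (two TREs driving luciferase) were dosed with compound, then stimulated with 1 nM T3 (final) for 23.5 h at 37 C. ONE-Glo luminescence was the read-out, with CellTiter-Fluor fluorescence as the cytotoxicity counter-screen.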

[2] = test system: thyroid hormone receptor (rat, GH3 cells); assay: qHTS assay to identify small molecule agonists of the thyroid receptor (TR) signaling pathway (AID 743066; calls by dose curve; also: potency is read from the fitted curve at half-maximal effect)
[3] = molecular target: Estrogen receptor (Homo sapiens) (UniProt P03372); assay: qHTS assay to identify small molecule antagonists of the estrogen receptor alpha (ER-alpha) signaling pathway (AID 743069; active = well fitted curve in the direction sought with a large enough effect in the signal ratio in the repeat runs, not every such curve was filed as active; inconclusive = weak or mixed curves, or effect the other way; inactive = no such curve, though single readings can be large or run the other way; the % refers to the signal ratio)
Estrogen receptor (Homo sapiens), sequence (P03372 whole entry, looked up): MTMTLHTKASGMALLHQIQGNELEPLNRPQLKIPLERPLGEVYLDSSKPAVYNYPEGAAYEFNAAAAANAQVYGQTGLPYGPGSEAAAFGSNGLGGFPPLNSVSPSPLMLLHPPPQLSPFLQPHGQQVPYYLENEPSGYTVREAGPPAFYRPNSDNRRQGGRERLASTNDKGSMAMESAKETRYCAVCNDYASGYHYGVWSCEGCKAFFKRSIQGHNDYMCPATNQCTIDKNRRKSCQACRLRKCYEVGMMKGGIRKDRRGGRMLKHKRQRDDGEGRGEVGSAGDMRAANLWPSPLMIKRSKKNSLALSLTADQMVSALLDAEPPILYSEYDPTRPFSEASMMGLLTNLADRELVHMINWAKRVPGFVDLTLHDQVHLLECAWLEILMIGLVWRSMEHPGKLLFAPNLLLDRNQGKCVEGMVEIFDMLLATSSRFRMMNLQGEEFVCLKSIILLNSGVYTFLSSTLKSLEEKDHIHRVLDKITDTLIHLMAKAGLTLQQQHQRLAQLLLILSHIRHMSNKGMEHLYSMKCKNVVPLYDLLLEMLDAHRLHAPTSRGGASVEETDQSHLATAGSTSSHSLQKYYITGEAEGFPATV
Summary of the method: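 HEK293 ER-alpha-UAS-bla GripTite cells, held overnight in 2% charcoal-stripped FBS, 5,000 cells/well, preincubated 4 h, then compound plus 17beta-estradiol for 18 h at 37C. Beta-lactamase read by LiveBLAzer B/G FRET substrate, 2 h at room temperature.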

[4] = qHTS assay to identify small molecule antagonists of the estrogen receptor alpha (ER-alpha) signaling pathway - cell viability counter screen (AID 743074; calls by dose curve;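 also: HEK293 cells carrying ER-alpha-UAS-bla reporter stimulated with 17beta-estradiol; nearly all actives have a fitted effect of over 45% in size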)
[5] = molecular target: Estrogen receptor (Homo sapiens) (UniProt P03372); assay: qHTS assay to identify small molecule agonists of the estrogen receptor alpha (ER-alpha) signaling pathway (AID 743075; calls by dose curve; also: potency is read from the fitted curve at half-maximal effect)
[6] = molecular target: Estrogen receptor (Homo sapiens) (UniProt P03372); assay: qHTS assay to identify small molecule agonists of the estrogen receptor alpha (ER-alpha) signaling pathway using the BG1 cell line (AID 743079); conditions: BG1Luc4E2 cells, ERE-luciferase agonist, 22 h; also: nearly all actives have a fitted effect of over 20% in size
[7] = qHTS assay to identify small molecule antagonists of the estrogen receptor alpha (ER-alpha) signaling pathway using the BG1 cell line (AID 743080; calls by dose curve;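 also: BG1 cells stimulated with 17beta-estradiol alongside compound; nearly all actives have a fitted effect of over 25% in size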; also: potency is read from the fitted curve at half-maximal effect)
Summary of the method: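 Quantitative HTS on the Tox21 10K library: BG1 cells with endogenous ER-alpha and ERE-luciferase reporter, 17beta-estradiol stimulation, 21.5 h compound exposure, luminescence endpoint with parallel fluorescence cytotoxicity counter-read.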

[8] = qHTS assay to identify small molecule antagonists of the estrogen receptor alpha (ER-alpha) signaling pathway using the BG1 cell line - cell viability counter screen (AID 743081);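 also: compound given together with 17beta-estradiol as the ER stimulus; nearly all actives have a fitted effect of over 45% in size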
Aromatase (Homo sapiens) = Aromatase (Homo sapiens) (UniProt P11511); assay: qHTS assay to identify aromatase inhibitors (AID 743083); also: nearly all actives have a fitted effect of over 55% in size; also: potency is read from the fitted curve at half-maximal effect
Aromatase (Homo sapiens), sequence (P11511 whole entry, looked up): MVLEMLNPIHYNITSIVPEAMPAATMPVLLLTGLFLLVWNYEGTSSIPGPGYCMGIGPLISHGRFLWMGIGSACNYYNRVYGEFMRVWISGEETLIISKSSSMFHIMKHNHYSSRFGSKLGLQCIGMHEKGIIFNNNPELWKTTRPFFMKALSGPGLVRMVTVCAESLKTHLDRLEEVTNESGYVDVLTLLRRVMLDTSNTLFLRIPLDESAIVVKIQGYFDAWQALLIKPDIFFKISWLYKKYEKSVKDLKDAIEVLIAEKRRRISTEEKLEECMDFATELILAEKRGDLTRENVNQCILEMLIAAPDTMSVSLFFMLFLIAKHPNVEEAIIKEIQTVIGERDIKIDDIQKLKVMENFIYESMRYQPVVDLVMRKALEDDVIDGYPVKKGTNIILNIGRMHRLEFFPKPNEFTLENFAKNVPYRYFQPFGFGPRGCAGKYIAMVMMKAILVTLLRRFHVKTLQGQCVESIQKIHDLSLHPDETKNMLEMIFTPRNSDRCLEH

[9] = qHTS assay to identify aromatase inhibitors - cell viability counter screen (AID 743084);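 also: cells stimulated with testosterone during compound exposure; nearly all actives have a fitted effect of over 55% in size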; also: potency is read from the fitted curve at half-maximal effect

SMILES | Potency [1] | Potency [2] | Potency [3] | Potency [4] | Potency [5] | activation ([6]; at 70.3 µM (top of the series)) | activation ([6]; at 95 µM (top of the series)) | Potency [7] | Potency [8] | Potency (Aromatase (Homo sapiens)) | Potency [9] | activation ([6]; at 32.5 µM (top of the series)) | activation ([6]; at 260 µM (top of the series))
C[C@H](N)C(=O)c1ccccc1 | inactive | inactive | inactive | inactive | inactive | -5.09% | 4.39% | inactive | inactive | inactive | inactive |  | 
CCCCOC(C)=O | inactive | inactive | inactive | inactive | inactive |  | -9.13% | inactive | inactive | inactive | inactive |  | 
Cc1ccc(Cl)c(O)c1 | inactive | inactive | inactive | inactive | inactive | 9.43% |  | inactive | inactive | inactive | inactive |  | 
CCNP(=S)(OC)O/C(C)=C/C(=O)OC(C)C (centres undefined) | inactive | inactive | inactive | inactive | inactive | 10.8% |  | inactive | inactive | inactive | inactive |  | 
N[C@@H](Cc1ccc(Oc2cc(I)c(O)c(I)c2)c(I)c1)C(=O)O | inactive | 0.168 µM (active) | inactive | inactive | inactive | -1.5% |  | inactive | inactive | inactive | inactive |  | 
O=C(NC(O)C(Cl)(Cl)Cl)NC(O)C(Cl)(Cl)Cl (centres undefined) | inactive | inactive | inactive | inactive | inactive | 4.91% |  | inactive | inactive | inactive | inactive |  | 
CCN[C@@H](C)Cc1ccccc1 | inactive | inactive | inactive | inactive | inactive |  | 0.895% | inactive | inactive | inactive | inactive |  | 
OP(O)c1ccccc1 | inactive | inactive | inactive | inactive | inactive |  | 6.24% | inactive | inactive | inactive | inactive |  | 
COC(=O)c1ccccc1CS(=O)(=O)NC(=O)Nc1nc(OC)cc(OC)n1 | inactive | inactive | inactive | inactive | inactive | 1.94% |  | inactive | inactive | inactive | inactive |  | 
O=c1[nH]oc2c1CCNC2 | inactive | inactive | inactive | inactive | inactive | -5.36% |  | inactive | inactive | inactive | inactive |  | 
CC(C)[N+](C)(CCC(C(N)=O)(c1ccccc1)c1ccccc1)C(C)C | inactive | inactive | inactive | inactive | inactive |  |  | inactive | inactive | inactive | inactive | 1.94% | 
CNC(=O)O/N=C(/CSC)C(C)(C)C | inactive | 61.1 µM (active) | inactive | inactive | inactive | -5.87% |  | inactive | inactive | inactive | inactive |  | 
NC(=O)CS(=O)C(c1ccccc1)c1ccccc1 (centres undefined) | inactive | inactive | inactive | inactive | inactive | -2.29% |  | inactive | inactive | inactive |  |  | 
O=[N+]([O-])CCO | inactive | inactive | inactive | inactive | inactive |  | -2.33% | inactive | inactive | inactive |  |  | 
c1cncc([C@@H]2CCCCN2)c1 | inactive | inactive | inactive | inactive | inactive | -1.75% |  | inactive | inactive | inactive | inactive |  | 
CCOC(=O)CCl | inactive | inactive | inactive | inactive | inactive | 26.5% |  | inactive | inactive | inactive | inactive |  | 
N#CN | inactive | inactive | inactive | inactive | inactive | -14.8% |  | inactive | inactive | inactive | inactive |  | -1.65%
C[C@H]1CCCC(=O)CCC/C=C/c2cc(O)cc(O)c2C(=O)O1 | 23.4 µM (active) and 15.9 µM (active) | inactive |  | inactive | 13.3 nM [inconclusive] (active) and 71.5 nM [inconclusive] (active) | -34.9% (active) |  | 22.4 µM (active) |  | 23.4 µM (active) | 18.6 µM (active) | -13.6% (active) | 
CCOC(=O)NC(C)(C)Cc1ccc(Cl)cc1 | inactive | inactive | inactive |  | inactive | 6.17% |  | inactive | inactive | inactive | inactive |  | 
Cc1cc(OC(=O)N(C)C)nn1C(=O)N(C)C | inactive | inactive | inactive |  | inactive | -8.77% |  | inactive | inactive | inactive | inactive |  | 
CC[C@H](N)c1ccccc1 | inactive | inactive | inactive |  | inactive | 0.171% |  | inactive | inactive | inactive | inactive |  | 
O=C(Cl)CCl | inactive | inactive |  | inactive | inactive |  | 0.754% | inactive | inactive | inactive | inactive |  | 
C(COCC1CO1)OCC1CO1 (centres undefined) | 43.3 µM (active) | inactive |  | inactive | inactive | 0.393% |  | inactive | inactive | inactive | inactive |  | 

— PubChem BioAssay (Tox21)
